Compound activity (PubChem)
In the library only some 6.9% were active in any assay of this set; here they are far more common.
MCF10A rereplic: DNA re-replication induction in MCF 10a cells; MCF 10A DNA re-replication, Hoechst nuclear intensity, 48 h; actives 2.9% (n = 350,000); Potency, µM (highest dose often 46.1 µM), inactives show top-dose activity, positive = re-replication, usual class: activators; AID 624296; also: potency is read from the fitted curve at half-maximal effect; % of control where 0% means no effect; nearly all actives have a fitted effect of over 50% in size
SW480 rerep: induces DNA re-replication in SW480 colon adenocarcinoma cells; SW480 DNA re-replication, Hoechst DNA content imaging, 48 h; Potency, µM (titrated, usually from 46.1 µM), without a hit: at the highest dose re-replication activation, actives largely listed as activators; actives 1.8% (n = 340,000); AID 624297; also: potency is read from the fitted curve at half-maximal effect; % of control where 0% means no effect; nearly all actives have a fitted effect of over 55% in size
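Image-based DNA-content assay: after two days of treatment, nuclei were labelled with the DNA dye Hoechst and imaged, and hits were compounds raising the count of nuclei showing high fluorescence intensity.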
KB-3-1 cytotox: kills parental KB-3-1 adenocarcinoma cells. Potency, µM (top dose mostly 46.1 µM), most hits filed as cytotoxic. AID 1347075. actives 1.4% (n = 400,000). KB-3-1 viability, CellTiter-Glo ATP luminescence, 72 h; also: potency is read from the fitted curve at half-maximal effect; % is scaled to controls: 0 for no effect and ±100 for the full control effect; nearly all actives have a fitted effect of over 60% in size
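72 h, 37 °C compound treatment of KB-3-1 parental cells; CellTiter-Glo added, 10 min, luminescence read. Data corrected against DMSO-only plates and normalized before curve fitting.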
KB-V1 cytotox: KB-V1 MDR subline cytotoxicity; AID 1347076; Potency, µM (series often up to 46.1 µM), actives largely listed as cytotoxic; actives 3.4% (n = 400,000); KB-V1 MDR cells viability, CellTiter-Glo, 72 h; also: potency is read from the fitted curve at half-maximal effect; % is scaled to controls: 0 for no effect and ±100 for the full control effect; nearly all actives have a fitted effect of over 60% in size
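Cytotoxicity toward P-gp-expressing KB-V1 cells was determined as loss of CellTiter-Glo luminescence after 72 h at 37 degrees C. Compounds were tested in quantitative HTS format across a concentration range, with curves fitted to normalized data.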
Giardia kill: kills Giardia lamblia; activity change, % at 7.66 µM, hits read low; actives 0.15% (n = 340,000); Giardia lamblia trophozoite viability; in the data active = activity change below about -80%; inconclusive = between about -30% and that limit;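 also: parasites exposed to compound for two days anaerobically before the ATP read; % is scaled to controls: 0 for no effect and ±100 for the full control effect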
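Media and compound were dispensed first, then trophozoites at 100 cells/well; plates sat 48 hrs at 37 deg C without oxygen before ATP luminescence reagent was added and read after 15-30 min at room temperature.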
S-ASM inh: blocks human secretory acid sphingomyelinase. P17405. placental ASM, HMU-PC fluorogenic substrate, 60 min. Potency, µM (highest dose often 57.5 µM), without a hit: at the highest dose activity change, negative = inhibition, hits mostly inhibitors. actives 0.006% (n = 340,000); also: potency is read from the fitted curve at half-maximal effect
Target sequence (P17405 47-631 limits assumed): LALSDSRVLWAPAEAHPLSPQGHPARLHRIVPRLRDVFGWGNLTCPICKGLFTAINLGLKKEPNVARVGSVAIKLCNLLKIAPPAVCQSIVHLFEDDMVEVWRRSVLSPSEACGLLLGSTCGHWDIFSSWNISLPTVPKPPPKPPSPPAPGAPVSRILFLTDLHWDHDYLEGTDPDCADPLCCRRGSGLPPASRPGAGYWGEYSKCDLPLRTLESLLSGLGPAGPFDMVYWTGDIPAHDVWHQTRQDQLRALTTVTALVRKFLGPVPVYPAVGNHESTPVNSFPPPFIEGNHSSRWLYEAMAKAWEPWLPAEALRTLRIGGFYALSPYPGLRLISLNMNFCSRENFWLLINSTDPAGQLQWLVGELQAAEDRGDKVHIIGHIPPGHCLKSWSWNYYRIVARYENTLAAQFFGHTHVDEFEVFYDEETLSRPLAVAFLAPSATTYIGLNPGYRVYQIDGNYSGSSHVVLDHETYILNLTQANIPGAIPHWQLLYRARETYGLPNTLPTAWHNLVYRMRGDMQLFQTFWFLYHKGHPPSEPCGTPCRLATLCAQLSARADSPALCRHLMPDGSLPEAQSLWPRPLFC
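HMU-PC0 cleavage (9 uM final) by human placental ASM, 60 min at 37 °C following 10 min compound exposure at RT; stopped at pH 10, fluorescence Ex 386/Em 447 nm.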
Active calls of the source: *; i = inactive; u = inconclusive; x = no result shown; [ ] = dose if it differs, or a comment. Unless noted, calls follow the shape of the dose curve; as a rule, active = well fitted curve in the direction sought with a large enough effect; inconclusive = small, poorly fitted or top-dose-only effect, or another doubt; inactive = no such curve, though single readings can be large; an effect the other way counts as inactive or inconclusive.

SMILES	MCF10A rereplic	SW480 rerep	KB-3-1 cytotox	KB-V1 cytotox	Giardia kill	S-ASM inh
CC1(C)[C@@H](C=C(Cl)Cl)[C@@H]1C(=O)OCc1c(F)c(F)cc(F)c1F	2%	0%	x	x	x	x
Cc1nn(Cc2ccccc2Cl)c(Cl)c1C(=O)OCC(=O)NC(=O)NC1CCCCC1	u	-11%	i	16µM*	39	-1%
COP(=O)(OC)c1nc(-c2cccc3ccccc23)oc1N1CCOCC1	0%	-4%	i	i	-6	i
COC(=O)C1=C(c2ccc(-c3ccccc3)c(F)c2)C[C@@H]2CC[C@H]1N2C(=O)NCCOc1ccccc1Cl	1%	u	u	21µM*	-10	-14%
OCC(O)[C@H]1O[C@@H]2O[C@H](C(Cl)(Cl)Cl)O[C@@H]2[C@H]1O (stereo not given in full)	-5%	0%	x	x	x	x
O=C(COc1ccc(Br)cc1)N1CCN(Cc2ccc3c(c2)OCO3)CC1	0%	-11%	i	i	9	-2%
CN(C)C(=O)Oc1ccc(C(=O)c2ccccc2)cc1	-3%	0%	i	i	-18	-1%
COC(=O)c1ccc(COC(=O)c2nn(C)c(=O)c3ccccc23)cc1	-9%	-21%	i	i	-1	-11%
Cc1ccc(N=Nc2cc(C)ccc2N)cc1	u	7%	i	i	-13	-12%
CCCCCn1c(=O)c(C(=O)Nc2ccccc2N)c(O)c2ccccc21	17%	-8%	i	i	u	0%
CCC(=O)O[C@@](Cc1ccccc1)(c1ccccc1)[C@@H](C)CN(C)C	-3%[20.6 µM]	1%[20.6 µM]	x	x	x	x
COc1cc(-c2ccc(-[n+]3nc(-c4ccccc4)nn3-c3ccc([N+](=O)[O-])cc3)c(OC)c2)ccc1-[n+]1nc(-c2ccccc2)nn1-c1ccc([N+](=O)[O-])cc1	-1%	u	x	x	x	x
Clc1ccc([C@H](Cn2ccnc2)OCc2csc3c(Cl)cccc23)c(Cl)c1	4%[20.6 µM]	0%[20.6 µM]	x	x	x	x
CCCCn1c(O)c(C(=O)/C=C/c2c[nH]c3ccccc23)c(=O)[nH]c1=O	18µM*	u	i	i	-4	7%
Cc1nc2ccccc2c(=O)n1/N=C/c1cc(Br)cc(Br)c1O	27%	7.3µM*	i	i	-2	-14%
C[C@H]1CCCC=CC2C[C@H](O)C[C@@H]2[C@H](O)C=CC(=O)O1 (stereo not given in full)	x	x	0.0073µM*	0.018µM*	x	x
O=C(CCc1nc(C2=CCN(Cc3cccc(Cl)c3)CC2)no1)Nc1ccccc1F	x	x	i	i	x	x
CCc1ccc(OCC(=O)N2CCN(CCc3ccccn3)CC2)cc1	x	x	i	i	x	x
Cc1ccc(-c2cc(-c3ccc(C)cc3)[n+](-c3ccccc3)c(-c3ccc(C)cc3)c2)cc1	u	u	5.8µM*	i	3	-3%
C[C@@H](C1CC[C@@]2(O)C3=CC(=O)[C@@H]4C[C@@H](O)[C@@H](O)C[C@]4(C)[C@H]3CC[C@]12C)[C@H](O)CCC(C)(C)O (stereo not given in full)	x	x	x	x	4	x
CN1C2CCC1/C(=C/c1ccccn1)C(=O)/C2=C\c1ccccn1	u	u	0.92µM*	u	-15	-2%
COc1ccc(-c2ccc(OC)c(OC)c2OC)cc1	4.6µM*	3.7µM*	u	u	3	1%
CCOC(=O)c1cnc(N2CC2)nc1N	u	u	u	5.8µM*	-17	5%
CC1CC2C(C(O)CC3(C)C(O)CCC23)C2(C)CCC(=O)C=C12 (stereo not given)	7%	6%	12µM*	6.5µM*	15	4%
C[C@H](CO)N1C[C@H](C)[C@@H](CN(C)C(=O)NC2CCCCC2)Oc2c(cccc2N(C)C)C1=O	-35%	u	i	i	-22	-1%
CC(C)N1CC=C(c2c[nH]c3ccccc23)CC1	41%	12%	2.1µM*	i	-4	134%
CC(C)C(NC(=O)C(C(C)C)N(C)C)C(=O)N(C)C(C(=O)N1CCCC1C(=O)N1CCCC1C(=O)NCc1ccccc1)C(C)C (stereo not given)	u	u	u	21µM*	7	-1%
